Experimental findings from the antibiotic and cytotoxicity screens of Wong et al. (2023) are described below.

About 3,300 (8.5%) of roughly 39,000 compounds were called active. Many of the other results were omitted from the sample, so actives are more common in it than they were.

The test system of this assay is HepG2. Put plainly: cytotoxicity call (relative viability < 0.9). The note with it: 10 µM.
Regarding `Cc1noc(C)c1NC(=O)N(C)C[C@@H]1OCCCC[C@@H](C)Oc2ccc(NC(=O)Nc3ccc(C(F)(F)F)cc3)cc2C(=O)N([C@H](C)CO)C[C@@H]1C`, the cytotoxicity call was “inactive”.
The same measure for `C[C@@H]1CN([C@@H](C)CO)C(=O)CCCn2nncc2CO[C@H]1CN(C)S(=O)(=O)c1ccc(C#N)cc1`: “inactive”; for `CO[C@H]1O[C@H](CO)[C@@H](OC(=O)Nc2cccc(F)c2)[C@@H]2OC(=O)[C@H](Cc3cccc(Br)c3)C/C=C/C[C@@H](Cc3cccc(Br)c3)C(=O)O[C@@H]12`: “inactive”; for `CC(C)NC(=O)Nc1ccc2c(c1)CC(=O)N([C@H](C)CO)C[C@H](C)[C@H](CN(C)S(=O)(=O)c1ccc(F)cc1)O2`: “inactive”.
Take `O=C(C[C@@H]1C[C@H]2c3cc(NC(=O)NC4CCCC4)ccc3O[C@H]2[C@H](CO)O1)NCCN1CCCCC1`: the cytotoxicity call was “inactive”.
The same measure for `CCCNC(=O)COc1cccc([C@@H](CCc2ccc(OC)c(OC)c2)OC(=O)[C@@H]2CCCCN2C(=O)C(=O)C(C)(C)CC)c1`: “active”; for `Cc1cccc(S(=O)(=O)N2C[C@@H](O)COC[C@H]3O[C@H](CC(=O)NCc4ccc(Cl)c(Cl)c4)CC[C@@H]32)c1`: “inactive”.
Consider `Cc1ccc(S(=O)(=O)N2C[C@@H](O)COC[C@H]3O[C@H](CC(=O)NCCCN(C)C)CC[C@@H]32)cc1`, for which the cytotoxicity call was “inactive”.
`C[C@@H]1CN([C@H](C)CO)C(=O)Cc2cc(NC(=O)Cn3cnnn3)ccc2O[C@H]1CN(C)S(=O)(=O)c1ccc(Cl)cc1`: the cytotoxicity call was “inactive”.
In the case of `C[C@@H]1CN([C@H](C)CO)C(=O)c2cccc(NC(=O)Nc3ccccc3)c2O[C@H]1CN(C)Cc1ccc(Cl)c(Cl)c1`, the cytotoxicity call is “inactive”.
On to `Cc1cc(O)c(C(=O)NC(C(=O)NC2C(=O)N3C(C(=O)O)=C(CSc4nnnn4C)CSC23)c2ccc(O)cc2)cn1` (configuration not stated), for which the cytotoxicity call is “inactive”.
For `COc1ccc(S(=O)(=O)Nc2cccc3c2O[C@H](CN(C)C(=O)Nc2c(C)noc2C)[C@@H](C)CN([C@@H](C)CO)C3=O)cc1`, the cytotoxicity call was “inactive”.
To `C[C@@H]1CCCCO[C@H](CN(C)Cc2ccc3c(c2)OCO3)[C@@H](C)CN([C@@H](C)CO)C(=O)c2cc(NC(=O)Nc3ccccc3)ccc2O1` belongs “inactive”.
On to `COc1ccc([Si](C)(C)[C@H]2[C@H](CC(=O)N(CCO)Cc3ccccc3)O[C@@]3(C(=O)N(Cc4ccc(N5C(=O)c6cccc7cccc5c67)cc4)c4ccccc43)[C@@H]2C)cc1`, for which the cytotoxicity call is “active”.
As to `CNC[C@@H]1Oc2c(NS(=O)(=O)c3cn(C)cn3)cccc2C(=O)N([C@H](C)CO)C[C@@H]1C`, the cytotoxicity call was “inactive”.
For the compound `O=C(C[C@@H]1C[C@H]2c3cc(NC(=O)c4cccnc4)ccc3O[C@H]2[C@@H](CO)O1)NCc1cc(F)ccc1F`, the cytotoxicity call is “inactive”.
Regarding `C[C@@H]1CC[C@@]2(OC1)O[C@H]1C[C@H]3[C@H]4C[C@@H](O)[C@H]5C[C@@H](O[C@@H]6O[C@H](CO)[C@H](O[C@@H]7O[C@H](CO)[C@@H](O)[C@H](O[C@@H]8OC[C@@H](O)[C@H](O)[C@H]8O)[C@H]7O[C@@H]7O[C@H](CO)[C@@H](O)[C@H](O)[C@H]7O)[C@H](O)[C@H]6O)[C@H](O)C[C@]5(C)[C@@H]4CC[C@]3(C)[C@H]1[C@@H]2C`, the cytotoxicity call was “active”.
To `COc1cccc(NC(=O)N[C@H]2CC[C@@H](CC(=O)N3CCOCC3)O[C@H]2CO)c1` belongs “inactive”.
To `CC(=O)N1CCN(c2ccnc3c2c(=O)n(CC(=O)NC(C)(C)C)c(=O)n3C)CC1` belongs “inactive”.
In the case of `CC[C@H](C)[C@H]1O[C@]2(C=C[C@@H]1C)C[C@@H]1C[C@@H](C/C=C(\C)[C@@H](O[C@H]3C[C@H](OC)[C@@H](O[C@H]4C[C@H](OC)[C@@H](NC(C)=O)[C@H](C)O4)[C@H](C)O3)[C@@H](C)/C=C/C=C3\CO[C@@H]4[C@H](O)C(C)=C[C@@H](C(=O)O1)[C@]34O)O2`, the cytotoxicity call was “active”.
For `CC(C)N1CC=C[C@@]23O[C@@H]4C=CCOC(=O)[C@@H]4[C@H]2C(=O)N([C@@H](C)CO)[C@@H]3C1=O`, the cytotoxicity call is “inactive”.
To `CCNC(=O)C[C@H]1C=C[C@@H](NC(=O)C2CCOCC2)[C@@H](CO)O1` belongs “inactive”.
In the case of `CCC(CCC(C)C1CCC2C3CCC4CC(O)CCC4(C)C3CCC12C)C(C)C` (configuration not stated), the cytotoxicity call was “inactive”.
Consider `C[C@@H]1CN([C@H](C)CO)C(=O)c2cccc(NC(=O)C3CC3)c2O[C@H]1CN(C)Cc1ccc(Oc2ccccc2)cc1`, for which the cytotoxicity call was “inactive”.
As to `O=C(CN1CCOCC1)NCC[C@@H]1CC[C@@H](NS(=O)(=O)c2ccc(F)cc2)[C@@H](CO)O1`, the cytotoxicity call is “inactive”.
Consider `COc1ccc([C@@H]([C@H](Cc2ccccc2)OC(C)=O)N2C[C@@H](OC(C)=O)[C@@H]3C(=NO[C@H]3c3ccccc3)[C@@H]2Cc2ccccc2)cc1`, for which the cytotoxicity call is “inactive”.
As for `C[C@@H]1CN([C@@H](C)CO)C(=O)c2cc(NS(=O)(=O)c3cn(C)cn3)ccc2O[C@@H](C)CCCCO[C@H]1CN(C)C`, the cytotoxicity call is “inactive”.
The same measure for `C[C@H](CO)N1C[C@H](C)[C@H](CN(C)Cc2ccc(Cl)c(Cl)c2)OCCCC[C@H](C)Oc2ccc(NC(=O)C3CCCCC3)cc2C1=O`: “inactive”; for `COc1cc2c(cc1OC)[C@@]13ON=C(c4ccc(OCCOC(=O)NCCCCCC(=O)NO)cc4)[C@@H]1CCN3CC2`: “inactive”.
To `COc1ccc(CCN2C(=O)[C@@]3(c4ccc([N+](=O)[O-])cc4)CC(=O)N(C4CCCCC4)[C@@H]3c3ccc(CO)cc32)cc1` belongs “inactive”; to `C[C@H]1CN([C@@H](C)CO)C(=O)c2cc(NC(=O)Cn3cnnn3)ccc2O[C@H]1CN(C)S(=O)(=O)c1cccs1`, “inactive”; to `C[C@@H]1CN([C@@H](C)CO)C(=O)c2cc(NC(=O)Nc3cccc4ccccc34)ccc2O[C@@H](C)CCCCO[C@H]1CN(C)Cc1ccncc1`, “inactive”.
The same measure for `COc1ccc(S(=O)(=O)N(C)C[C@H]2OCCCC[C@H](C)Oc3ccc(NS(=O)(=O)c4ccc(Cl)cc4)cc3C(=O)N([C@@H](C)CO)C[C@H]2C)cc1`: “inactive”.
For the compound `COc1c(N2CCNC(C)C2)c(F)cc2c(=O)c(C(=O)O)cn(C3CC3)c12` (configuration not stated), the cytotoxicity call is “active”.
To `O=C1OC2(c3ccccc31)c1cc(I)c(O)c(I)c1Oc1c2cc(I)c(O)c1I` belongs “active”.
Regarding `NCC[C@@H](Cc1ccccc1)c1ccc2c(c1)OCO2`, the cytotoxicity call is “inactive”.
As for `CC(C)NC(=O)N(C)C[C@@H]1Oc2ccc(NC(=O)CCN3CCOCC3)cc2C(=O)N([C@@H](C)CO)C[C@@H]1C`, the cytotoxicity call is “inactive”.
As for `C[C@H]1CN([C@@H](C)CO)C(=O)Cc2cc(NS(=O)(=O)c3ccccc3)ccc2O[C@@H]1CN(C)S(=O)(=O)c1ccc(F)cc1`, the cytotoxicity call was “inactive”.
The same measure for `C[C@@H]1C(=O)O[C@@H]2C[C@@](C)(O)[C@H]3C[C@H]4O[C@@]4(C)[C@@]3(O)C(=O)[C@@H]12`: “inactive”; for `CC(C)C[C@H](NC(=O)[C@H](CCc1ccccc1)NC(=O)CN1CCOCC1)C(=O)N[C@@H](Cc1ccccc1)C(=O)N[C@@H](CC(C)C)C(=O)[C@@]1(C)CO1`: “active”; for `C=CN1CCCC1=O`: “inactive”.
To `C[C@H](CO)N1C[C@H](C)[C@H](CN(C)Cc2ccc(Oc3ccccc3)cc2)Oc2ccc(NC(=O)Cc3cn(C)c4ccccc34)cc2C1=O` belongs “active”; to `COc1ccc(C2=N[C@@H](c3ccc(Cl)cc3)[C@@H](c3ccc(Cl)cc3)N2C(=O)N2CCNC(=O)C2)c(OC(C)C)c1`, “active”; to `C[C@H]1CCCCO[C@@H](CN(C)CC2CC2)[C@@H](C)CN([C@@H](C)CO)C(=O)c2cc(NC(=O)Nc3ccc(F)cc3)ccc2O1`, “inactive”.
To `COc1ccc(S(=O)(=O)N(C)C[C@H]2Oc3ccc(NC(=O)Cc4ccccc4)cc3C(=O)N([C@@H](C)CO)C[C@@H]2C)cc1` belongs “inactive”.
Take `COC1(NC(=O)CSCC#N)C(=O)N2C(C(=O)[O-])=C(CSc3nnnn3C)CSC21.[Na+]` (configuration not stated): the cytotoxicity call was “inactive”.
To `O=C(C[C@@H]1CC=CC[C@H](NC(=O)OCC2c3ccccc3-c3ccccc32)C(=O)O[C@H](c2ccccc2)CNC1=O)N[C@@H](CO)Cc1ccccc1` belongs “inactive”.
As to `COc1ccc(S(=O)(=O)Nc2ccc3c(c2)C(=O)N([C@@H](C)CO)C[C@@H](C)[C@@H](CN(C)S(=O)(=O)c2ccccc2)O3)cc1`, the cytotoxicity call was “inactive”.
As to `CC1=CC2(CO)C(=O)[C@]3(CO3)C1[C@H]1[C@]2(C)C=C(CO)C(=O)[C@]12CO2` (some centres not stated), the cytotoxicity call was “inactive”.
On to `O=C1O[C@H](c2ccccc2)[C@H](c2ccccc2)N2[C@H]1[C@@H](C(=O)O)[C@]1(C(=O)Nc3ccc(Cl)cc31)[C@H]2c1ccc(F)cc1`, for which the cytotoxicity call was “inactive”.
To `C[C@H](CO)N1C[C@H](C)[C@@H](CN(C)Cc2ccc3c(c2)OCO3)OCCCC[C@H](C)Oc2ccc(NS(=O)(=O)c3ccccc3)cc2C1=O` belongs “inactive”; to `COc1cc(OC)c(S(=O)(=O)N(C)Cc2ccccc2)cc1S(=O)(=O)N(C)Cc1ccccc1`, “inactive”.
